From PubChem
Shown is part of a subset that was picked to be rich in hits.
CapD inh – inhibitors of Bacillus anthracis CapD enzyme. purified CapD enzyme, fluorescence intensity read-out; stronger effect = lower value. z-score (no concentration beside the values). 0.23% of 140,000 active. AID 492967; in the data active = z-score mostly below about -2.9, no sharp cut-off; inactive = mostly above about -1.9
* marks the source's active call; other numbers are inactive results.

SMILES | CapD inh
CCOC(=O)Oc1c(Cl)cc2oc(=O)sc2c1Br | -5.3*
CCOc1cc(/C=C2/SC(=S)N(CC(=O)O)C2=O)ccc1OCc1ccccc1 | -0.77
O=C(NCCNc1ccc([N+](=O)[O-])cn1)NNC(=O)c1ccc([N+](=O)[O-])o1 | -5.1*
OC(c1ccccc1)C(F)(F)C1(F)OC(F)(F)C(F)(F)C1(F)F (stereo not drawn) | -0.015
CCCN1C/C(=C/c2ccsc2)C(=O)/C(=C/c2ccsc2)C1 | -4.7*
CC(Oc1cccc(Cl)c1)C(=O)O/N=C(\N)c1cccnc1 (stereo not drawn) | -6*
COc1ccc(/C=N/n2c(N(C(C)=O)C(C)=O)nc(-c3ccccc3)c2-c2ccccc2)cc1 | -1.4
CC(=O)Nc1nc2sc(C)c(C)c2c(=O)s1 | 0.24
COC(CNC(=O)c1ccc2c(=O)n(Cc3ccco3)c(=S)[nH]c2c1)OC | -0.57
O=C(c1ccccc1)c1cc(Br)ccc1NC(=O)c1cc2ccccc2oc1=O | 0.24
O=C(O)c1ccc(N2CCCCC2)cc1 | -0.065
C1=C(c2ccccc2)N2c3ccccc3NC2(c2ccccc2)CC1c1ccccc1 (stereo not drawn) | 0.79
CCOC(=O)c1c(N(C)C)ccc(C2C=CNC(=O)N2)c1C (stereo not drawn) | 0.45
CC1(C)Cc2c(c(=O)n(-c3ccccc3)c3ncnc(N)c23)CO1 | -1.3
Cc1ccc(S(=O)(=O)NC(=O)Oc2ccc(-c3csnn3)cc2)cc1 | -0.2
CN1C(=O)/C(=C/c2cccn2C(C)(C)C)C(=O)NC1=S | -4.5*
O=C(NN1S(=O)(=O)c2ccccc2S1(=O)=O)c1cscn1 | -6*
CCN1CCN(CCCNC(=O)c2ccc3c(=O)n(Cc4ccc(Cl)cc4)c(=S)[nH]c3c2)CC1 | -0.045
O=C1CCCC2=C1C(c1ccncc1)Nc1ccccc1N2 (stereo not drawn) | -1.7
Cc1ccc(C(=O)N2CCN(C(=O)OCc3ccc(-c4ccccc4)cc3)CC2)cc1 | 0.19
CC(C)=N/N=C1/NC(=O)C(CC(=O)Nc2ccc(C(=O)O)cc2)S1 (stereo not drawn) | 0.42
CC(=O)n1c(=O)sc2ccccc21 | -2.1
OC(CCl)CN1CCN(c2cccc(C(F)(F)F)c2)CC1 (stereo not drawn) | 0.42
N#CC1=C(N)Oc2cc(O)ccc2C1c1ccccc1 (stereo not drawn) | 0.16
O=c1/c(=C/c2ccc(-c3ccc(Cl)c([N+](=O)[O-])c3)o2)sc2nc3ccccc3n12 | 0.2
SMILES | CapD inh
COc1ccc(-n2c(=S)[nH]c3cc(C(=O)NCCSCc4ccccc4)ccc3c2=O)c(OC)c1 | -1.7
CN(C)C(=O)c1cn(-c2ccccc2)c(=O)c2ccccc12 | 4.7
CC(=O)Nc1nonc1N1CCCC1=O | 0.08
CC(=O)N(C(C)=O)c1cc(C(=O)O)ccc1Sc1ccc(Br)cc1 | -11*
Cc1ccc(S(=O)(=O)N2CCC(N)=N2)cc1 | 2
Cc1noc(C)c1S(=O)(=O)N(CCC#N)Cc1ccccc1 | -0.2
CC(C)OC(=O)c1ccc(COC(=O)CCc2nc3ccccc3[nH]c2=O)cc1 | 1.1
Cc1cc(/C=C2\C(=O)NC(=S)N(c3ccc(F)cc3)C2=O)c(C)n1-c1ccccc1 | -0.46
O=c1ccc2cc3c([nH]c4ccc(Br)cc43)oc-2c1O | -7.8*
C=CCNC(=O)c1ccc2c(=O)n(Cc3ccco3)c(=S)[nH]c2c1 | 0.38
ONc1nc2ccccc2nc1NO | -1.1
O=C(NCc1csc(-c2cccs2)n1)c1ccc(F)cc1Cl | 34
COc1ccc(C2CC(=O)N(CC(=O)N3CCOCC3)c3ccccc3S2)cc1 (stereo not drawn) | 0.85
CCOC(=O)c1cnn2c(C)c(Cc3c(Cl)cccc3Cl)c(C)nc12 | -0.005
Cc1noc(/C=C/N(C)C)c1S(=O)(=O)N1CCCC(C(=O)NC2CCCCC2)C1 (stereo not drawn) | 1.7
O=C(N=Nc1c(O)[nH]c2ccccc12)C(O)c1ccccc1 (stereo not drawn) | -2.2
O=C(c1cccs1)N1CCCCC1 | 0.45
N#CCC(=O)Nc1ccccc1 | 0.22
CN(C)/C=C/C=C1C(=O)CCCC1=O | -0.57
CCc1ccc(N2C(=O)c3ccccc3NC2c2ccc(OCc3ccccc3)cc2)cc1 (stereo not drawn) | 31
Cc1ccc2c(N)c(C(=O)c3ccc(C(=O)c4sc5nc(C)ccc5c4N)cc3)sc2n1 | 0.29
CCOC(=O)c1c(C)n(C)c2cc(CN(C)C)c(O)c(S(=O)(=O)c3ccc(C)cc3)c12 | 1.7
O=C(CSc1nc2cc(Cl)ccc2s1)Nc1cccc([N+](=O)[O-])c1 | 0.25
Cc1cc(C)cc(NC(=O)NCc2csc(-c3cccs3)n2)c1 | 31
OCC1(CO)CSC(=NCc2ccc(F)cc2)N1 | -0.01
SMILES | CapD inh
O=C(N/N=C/c1ccc(C(F)(F)F)cc1F)c1ccc[nH]1 | -1
CC(=O)Oc1cc(OC(C)=O)cc(C(=O)O)c1 | -8.7*
COc1cc(OC)c(NC(=O)c2sc3ncn(CC(=O)Nc4ccccc4OC)c(=O)c3c2C)cc1Cl | -0.83
CC1(C)Cc2c(c(=S)nc(-c3ccccc3)n2CCO)CO1 | -5.1*
CN1CCN(C(c2ccncc2)c2ccc3cccnc3c2O)CC1 (stereo not drawn) | -2.4
CC(=O)n1c(N)nc2ccccc21 | -0.48
C=CCn1c(SCc2c(C)noc2C)nc2scc(-c3ccc(F)cc3)c2c1=O | 0.2
O=C(N/N=C/c1ccccn1)c1ccc([N+](=O)[O-])o1 | -4.3*
O=C1NC(=O)/C(=C\C=C\c2ccccc2)S1 | 0.62
O=C(NN1S(=O)(=O)c2ccccc2S1(=O)=O)c1cc(-c2ccccc2)n[nH]1 | -2.6
O=C(NCC1CCCO1)C1CCCN(C(=O)N2CCOc3ccccc32)C1 (stereo not drawn) | 0.52
COc1ccccc1/C=C1\C(=O)/C(=C/c2ccccc2OC)C2CCC1N2C | -2
CC(C)(C)C(=O)Nc1ncnc2sc3c(c12)CCCC3 | -0.32
CC(=O)N1CCN(Cc2cnc(Cl)s2)CC1 | -0.19
NC(=O)c1ccccc1NC(=O)Nc1ccccc1 | 3.7
CN(C)c1c(/C=C2\C(=O)Nc3ccccc32)cc(/C=C2/C(=O)Nc3ccccc32)c(N(C)C)c1C#N | -2.4
CN(CCCNC(=O)NCCNc1ccc([N+](=O)[O-])cn1)c1ccccc1 | -1.6
Cc1[nH]c(C(=O)NCCCN2CC(C)CC(C)C2)c(C)c1C(=O)NC1CCCCC1 (stereo not drawn) | 0.25
COc1ccccc1-c1c(C)nn2c(N3CCc4ccccc43)cc(C)nc12 | 3.2
O=C(O)C1Nc2ccccc2C2C=CCC12 (stereo not drawn) | -8.8*
CN1CCN(C(c2ccccn2)c2cc(Cl)c3cccnc3c2O)CC1 (stereo not drawn) | -8.1*
CN=C(Nc1ccc(Cl)cc1)c1cccnc1 | -0.42
COc1ccccc1NC(=O)Cn1cnc2sc(C(=O)NCCc3ccc(OC)c(OC)c3)c(C)c2c1=O | -0.46
CC[n+]1c(/C=C2/C=C(C)CC(C)C2)sc2ccccc21 (stereo not drawn) | -0.23
CCCCC1(C)OC(=O)C(=Cc2ccc(OCC)c(OC)c2)C(=O)O1 (stereo not drawn) | 0.49
SMILES | CapD inh
Cn1c(=O)n(C)c2cc(S(=O)(=O)N(Cc3ccccc3)C(=O)c3ccncc3)ccc21 | -7.6*
CC(=O)Oc1ccc(C2Nc3c(C(=O)O)ccc([N+](=O)[O-])c3C3C=CCC32)cc1 (stereo not drawn) | -2.7*
COc1cccc(NC(=S)NNc2ccccc2)c1 | -1.1
CC[n+]1c(/C=C/Nc2ccccc2)sc2ccccc21 | -4.9*
CC(C)C(=O)O/N=C(\N)c1ccccc1 | 0.02
CC1CC(C)CN(C(=O)c2cccs2)C1 (stereo not drawn) | 0.025
Fc1cccc(Cl)c1CSCc1c(F)cccc1Cl | 0.22
COC(=O)c1ccc(CSc2nc3ccccc3c(=O)[nH]2)cc1 | -0.025
O=c1[nH]c(=S)c2c(n1N1CCOCC1)CCC2 | -5*
Oc1ccc(-c2nc3ccccc3[nH]2)cc1 | 15
